This is part of a sample that, as a whole, favours compounds with a hit. Of some 83,000 tested, about 20% had one in any assay.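 For each line, cells grew in 96-well plates with the test compound present at a single concentration for 48 hours.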 Unmarked numbers belong to inactive results. Active and inactive are the calls of the source. How the source made its calls: active means growth percent below 10; inactive means the rest.
Tests used:
Assay in all cases: NCI-60 one-dose screen, 48 h (100 = growth as untreated, 0 = no growth, -100 = all killed)
Conditions in all cases: 10 µM
SR leukemia = system: SR leukemia
RPMI-8226 leukemia = system: RPMI-8226 leukemia
OVCAR-8 ovarian = system: OVCAR-8 ovarian
OVCAR-5 ovarian = system: OVCAR-5 ovarian
OVCAR-4 ovarian = system: OVCAR-4 ovarian
SK-OV-3 ovarian = system: SK-OV-3 ovarian
IGROV1 ovarian = system: IGROV1 ovarian
OVCAR-3 ovarian = system: OVCAR-3 ovarian
HS 578T breast = system: HS 578T breast
NCI/ADR-RES ovarian = system: NCI/ADR-RES ovarian
T-47D breast = system: T-47D breast
BT-549 breast = system: BT-549 breast
MDA-MB-435 melanoma = system: MDA-MB-435 melanoma
SW-620 colon = system: SW-620 colon
MCF7 breast = system: MCF7 breast
HCT-116 colon = system: HCT-116 colon
HCC-2998 colon = system: HCC-2998 colon
KM12 colon = system: KM12 colon

Row | Structure (SMILES) | growth (SR leukemia) | growth (RPMI-8226 leukemia) | growth (OVCAR-8 ovarian) | growth (OVCAR-5 ovarian) | growth (OVCAR-4 ovarian) | growth (SK-OV-3 ovarian) | growth (IGROV1 ovarian) | growth (OVCAR-3 ovarian) | growth (HS 578T breast) | growth (NCI/ADR-RES ovarian) | growth (T-47D breast) | growth (BT-549 breast) | growth (MDA-MB-435 melanoma) | growth (SW-620 colon) | growth (MCF7 breast) | growth (HCT-116 colon) | growth (HCC-2998 colon) | growth (KM12 colon)
1 | CC(=O)Nc1ccc(S(=O)(=O)c2ccnc3cc(Cl)ccc23)cc1 | 83.3% | 72.1% | 73.3% | 100% | 81.4% | 88% | 98.2% | 76% | 85.2% | 77.3% | 72.5% | 94.9% | 73.9% | 81.8% | 57.8% | 78.7% | 100% | 
2 | Clc1nc2ccc(Br)cc2cc1-c1nc2ccccc2[nH]1 | 92.3% | 70.4% | 88.2% | 108% | 65.3% | 54.8% | 80.1% | 95.5% | 47.8% | 92.9% | 104% | 85.9% | 102% | 89.7% | 42.5% | 77.8% | 108% | 90.7%
3 | COc1cc(C(=O)/C(C)=C/c2c[nH]c3ccccc23)cc(OC)c1OC | 17.1% | 49.9% | 20.3% | 53.3% | 50.1% | 29.9% | 18.8% | -8.19% (active) | 44.9% | 5.38% (active) | 53% | -9% (active) | 5.74% (active) | 29.9% | 15.4% | 2.11% (active) | 15.2% | 16.5%
4 | CC(C)[N+]1(C)C2CC[C@@H]1CC(OC(=O)C(CO)c1ccccc1)C2 (stereo partly drawn) | 123% | 101% | 104% | 108% | 110% | 116% | 119% | 125% | 104% | 101% | 96.6% | 106% | 104% | 101% | 111% | 107% | 103% | 115%
5 | Cc1cc(Cl)ccc1Nc1nc(C(F)(F)F)ccc1C(=O)N/N=C/c1c(Cl)cccc1Cl | -26.6% (active) | -15.1% (active) | 9.98% (active) | 24.8% | 7.14% (active) | -12.9% (active) | 4.15% (active) | -2.74% (active) | -22.1% (active) | 11.9% | -13.3% (active) | -15% (active) | 10.5% | 6.12% (active) | 7.7% (active) | 1.5% (active) | 19.5% | 
6 | Cc1c(Cl)cccc1NC(=O)CCCl | 84.1% | 90.6% | 94.2% | 106% | 111% | 104% | 104% | 102% | 104% | 105% | 92.3% | 99.7% | 105% | 106% | 102% | 89.4% | 99.1% | 
7 | Cc1ccc(NCCN(C)CC(C)O)c2c(=O)c3ccccc3sc12 (stereo not drawn) | 2.49% (active) | 19% | 33.9% | 61.8% | 59.9% | 54.9% | 38.4% | 66.7% | 55.2% | 44.7% | 85.2% | 84.4% | 30% | 23.6% | 20% | 18.5% | 15.4% | 
8 | Cn1cnc([N+](=O)[O-])c1/C=C1\Oc2ccc(Br)cc2C1=O | 33.9% | 4.16% (active) | 77.8% | 105% | 103% | 89.9% | 87.1% | 99.7% | 103% | 101% | 98.1% | 95.8% | 78% | 82.6% | 47.9% | 56.9% | 101% | 93.9%
9 | Cc1nc2n(c(=O)c1CCN1CCC(c3noc4cc(F)ccc34)CC1)CCC[C@@H]2O | 93.8% | 111% | 97.5% | 88.6% | 105% | 103% | 105% | 106% | 100% | 97.2% | 84.1% | 99.4% | 98.8% | 101% | 84.7% | 99.5% | 109% | 
10 | O=C(CCNC(=O)c1nc(-c2ccccc2)n(-c2ccc(Cl)cc2)n1)NO | 98.6% | 103% | 108% | 96.4% | 106% | 92.4% | 102% | 98.7% | 107% | 109% | 78.7% | 115% | 106% | 106% | 102% | 94% | 93.5% | 
11 | C=CCn1c(SCC(=O)Nc2ccc(C(=O)/C=C/c3ccc(OC)cc3)cc2)nnc1-c1ccc(OC)c(OC)c1 | 58.7% | 34.3% | 79.8% | 110% | 73.8% | 98% | 94.4% | 89.6% | 86.4% | 86.4% | 58.3% | 75.8% | 86.7% | 97.2% | 43.5% | 55.5% | 94.6% | 87.9%
12 | CC(C)(C)c1ccc(S(=O)(=O)N[C@H]2CC[C@H]3[C@@H]4CCc5cc(O)ccc5[C@H]4CC[C@]23C)cc1 | 20.5% | 37.9% | 50% | 92.7% | 51.4% | 87% | 44.6% | 37.3% | 63.1% | 46.4% | 26.2% | 43.9% | 30.4% | 58.5% | 14.9% | 22.1% | 74.4% | 39.2%
13 | c1ccc(/C(=N\Nc2ccc3ccccc3n2)c2ccccn2)cc1 | -23.6% (active) | 9.21% (active) | 11.1% | 51.1% | 10.1% | 20.5% | 2.49% (active) | 22.1% | 14.7% | 11.4% | 16.5% | 12.3% | 23.4% | 22.6% | 12.2% | 9.03% (active) | 45.5% | 
14 | NC(CSC(c1ccccc1)(c1ccccc1)c1cccc2ccccc12)C(=O)O (stereo not drawn) | 112% | 89.2% | 95.1% | 101% | 95.4% | 106% | 98.1% | 98.6% | 92.5% | 97.6% | 103% | 91.7% | 90.9% | 97.8% | 105% | 85.7% | 103% | 
15 | CCn1c(SCc2ccc(C)cc2)nnc1-c1nn(-c2ccc(Cl)cc2Cl)c(-c2ccc(Cl)cc2)c1C | 6.14% (active) | -3.78% (active) | 12.9% | 26.8% | 16.9% | -7.12% (active) | 30.8% | 15.8% | 38.4% | 52.1% | -8.15% (active) | -7.34% (active) | 19.7% | 20.4% | 4.46% (active) | 1.74% (active) | 23.4% | 15.8%
16 | COc1cc(/C=C/c2cc(/C=C/c3ccc(O)c(OC)c3)nc(N)n2)ccc1O | -7.94% (active) | 2.88% (active) | 9.33% (active) | 5.83% (active) | 18.3% | -17.4% (active) | 3.42% (active) | -7.57% (active) | -0.999% (active) | 39.3% | 1.57% (active) | -24.4% (active) | -8.12% (active) | 1.86% (active) | 7.59% (active) | 0.331% (active) | 0.932% (active) | -29.3% (active)
17 | O=C(CI)OCC(COC(=O)CI)OC(=O)CI | -12.9% (active) | 50.9% | 97.9% | 104% | 64% | 119% | -57.1% (active) | 72.2% | 97.4% | 95.6% | 35.4% | 74.6% | 91.5% | 27.5% | 56.1% | 56.3% | 102% | 102%
